Most compounds without a hit are left out; they make up all but 3.2% or so of the library.
Mtb betalactam – beta-lactam sensitization of Mtb H37Rv; M. tuberculosis H37Rv growth with meropenem, percent inhibition; inhibition, % at 25 µM; hit rate 0.27% among 330,000; call rule not given here;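 further: growth measured after seven days incubation then overnight dye step; 0% = bacteria only wells and 100% = bacteria with antibiotic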
Mtb UGM inh – inhibitors of M. tuberculosis UDP-galactopyranose mutase. P9WIQ1. purified UGM, fluorescence polarization probe displacement. inhibition, % at 10 µM. hit rate 0.06% among 320,000. AID 504406; in the data active means inhibition above about 10%, passing the limit was not always enough
GDH-TPI inh – counter-screen for M. tuberculosis FBA inhibitors: GDH-TPI coupled enzymes. hit rate 1.2% among 360,000. AID 588335. inhibition, % at 4.8 µM. GDH-TPI coupled enzyme counterscreen, NADH absorbance; in the data active means inhibition above about 30%;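 further: 0% = DMSO wells and 100% = wells lacking the enzyme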
FBA Mtb inh – Mtb fructose-bisphosphate aldolase inhibition; inhibition, % at 1 µM; purified M. tuberculosis FBA, fluorescence read-out; P9WQA3; hit rate 2.3% among 360,000; in the data active means inhibition above about 27%;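 further: 0% = vehicle and 100% = reference inhibitor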
Rv3671c protease – inhibits the M. tuberculosis serine protease Rv3671c | P9WHR9 | hit rate 0.048% among 320,000 | inhibition, % at 5.96 µM; in the data active means inhibition above about 38%;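 further: extracellular domain of Rv3671c used as enzyme; 0% = enzyme with DMSO and 100% = no enzyme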
Target sequence (P9WHR9 whole entry, looked up, the tested form may be a part): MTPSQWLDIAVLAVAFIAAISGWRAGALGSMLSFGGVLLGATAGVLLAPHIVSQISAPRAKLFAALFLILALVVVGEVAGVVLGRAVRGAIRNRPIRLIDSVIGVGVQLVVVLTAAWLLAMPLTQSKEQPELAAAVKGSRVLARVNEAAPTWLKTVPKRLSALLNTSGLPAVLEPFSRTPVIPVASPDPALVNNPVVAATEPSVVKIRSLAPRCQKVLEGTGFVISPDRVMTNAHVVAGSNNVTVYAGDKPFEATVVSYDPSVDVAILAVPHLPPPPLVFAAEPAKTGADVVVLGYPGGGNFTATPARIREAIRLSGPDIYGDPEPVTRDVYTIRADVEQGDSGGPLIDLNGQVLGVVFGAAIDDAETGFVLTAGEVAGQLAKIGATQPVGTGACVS
PriA SSB inh – K. pneumoniae PriA-SSBct interaction inhibition. AlphaScreen SSBct-PriA binding, biotinylated peptide. inhibition, % at 33 µM. hit rate 0.6% among 430,000; in the data active means inhibition mostly above about 37%, no sharp cut-off; inactive means mostly below about 20%;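 further: plate controls were negative control peptide for no effect and reference peptide for full effect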
* = called active by the depositor; . = no result given; + = active, no number.

SMILES	Mtb betalactam	Mtb UGM inh	GDH-TPI inh	FBA Mtb inh	Rv3671c protease	PriA SSB inh
CC12CCC(C(=O)Nc3ccc(I)cc3)(CC1=O)C2(C)C (centres undefined)	.	.	.	.	.	1
CN1CCC[C@H]1CCNc1ccc2c(=O)c3ccccc3n(C)c2c1	.	.	33*	187*	.	-6
Cc1ccc(-n2c(C)cc(C(=O)CSc3nc4sc5c(c4c(=O)n3-c3ccccc3)CCC(C)C5)c2C)cc1C (centres undefined)	.	.	.	.	.	-6
Cc1cccn2c(=O)c(C=Nc3ccccc3)c(NCc3ccco3)nc12	4	1	22	39*	-5	-13
CCOC(=O)c1ccc(NC2=CC(=O)CC(c3ccco3)C2)cc1 (centres undefined)	52	-2	60*	1	4	-1
O=C(NCC1CCCN1c1ccccc1)c1c[nH]c2ccccc12 (centres undefined)	.	.	.	.	.	53*
Cc1cccc(C)c1OCC(O)CNC(C)C (centres undefined)	-30	2	2	0	-12	-17
COC(=O)Cc1c(C)c2ccc(OCC(=O)N3CCCC(C)C3)c(C)c2oc1=O (centres undefined)	-13	4	10	120*	-3	-4
CCOC(=O)c1cc2c(C)nn(-c3ccccc3)c2s1	45	-1	-1	16	8	-12
CCCn1c(SCC(=O)Nc2ccccc2CC)nnc1C(C)C	-9	0	-2	-3	-2	-13
CCN1CCCc2cc(CCNC(=O)Nc3ccc(OC)c(OC)c3)ccc21	.	.	.	.	.	70*
CC1(C)COCN1C(=O)c1ccc(-n2cncn2)nn1	.	.	.	.	.	-1
CSc1nc2nccc(-c3ccc(-c4ccccc4)cc3)n2n1	32	1	20	153*	-21	-8
CC(c1nccs1)N(C)c1nc2nonc2nc1NC1CC1 (centres undefined)	-1	0	33*	-2	-8	-11
O=c1c2ccccc2oc2ccc(NCCCN3CCOCC3)cc12	-8	0	8	1	3	-10
c1ccc(-c2nc(NC3CCCCC3)c3ccccc3n2)nc1	.	.	.	.	.	57*
COc1ccc(-c2ccc(CCC(=O)O)n2NC(N)=O)cc1	-1	0	-1	14	5	-5
Clc1ccccc1NN=Cc1ccccn1	.	.	47*	-1	.	.
Cc1cc(NCCCCO)n2c(nc3ccccc32)c1C#N	10	0	10	+	-1	-14
COc1ccccc1NC(=S)N1CCN(C(=O)C2CCCO2)CC1 (centres undefined)	4	-2	5	-1	-19	-1
N#Cc1cnc(-c2ccccn2)nc1N	.	.	.	.	.	83*
CC1=C(C(=O)N2CCOCC2)C(c2ccccc2F)NC(=O)N1 (centres undefined)	0	0	-2	2	0	-8
COC(=O)c1cnn(-c2ccc(F)cc2F)c1C=NNC(N)=S	.	.	.	.	.	-3
CC1=CCC(C(=O)O)C(C(=O)Nc2ccc(-c3nc4ccc(C)cc4s3)cc2)C1 (centres undefined)	5	-1	37*	190*	-15	-8
Cc1cc(-c2nnc(NC(=O)c3ccco3)o2)n(C)n1	.	.	.	.	.	17
SMILES	Mtb betalactam	Mtb UGM inh	GDH-TPI inh	FBA Mtb inh	Rv3671c protease	PriA SSB inh
Oc1c(Br)cc(C=NNC(=S)NCC2CCCO2)cc1Br (centres undefined)	.	.	.	.	.	-8
O=C(O)c1cccc(-c2ccc(/C=N/n3cnnc3)o2)c1	2	5	35*	19	0	.
CC(C)(C)C(=O)Nc1nc(-c2ccc3c(c2)OCCO3)cs1	.	.	.	.	.	18
CN(C)/C=N/c1ncc(C(=O)c2ccc(-c3ccccc3)cc2)s1	3	.	34*	-1	3	.
O=C(Nc1ccc(Br)cc1F)c1ccc(=O)n(Cc2ccccc2F)c1	.	.	.	.	.	3
CC(C)n1nnc(-c2ccc(C(=O)Nc3nc(-c4ccccn4)cs3)cc2)n1	.	.	.	.	.	74*
O=C(c1c(F)cccc1Cl)N1CCC(CSc2ccccn2)CC1	.	.	.	.	.	14
CCOC(=O)C1CCN(C(=O)c2ccc(OC)cc2OC)CC1	13	-2	-4	-2	-1	-6
COc1ccc(-c2cc(=O)n(CC(=O)Nc3ccc(C(N)=O)cc3)cn2)cc1	.	.	.	.	.	-3
O=C1c2ccc3c4c(ccc(c24)C(=O)N1c1ccc2ccccc2c1)CC3	3	2	-7	3	-5	0
O=C(NN=Cc1ccc([N+](=O)[O-])o1)c1cc(-c2ccncc2)nc2ccccc12	.	.	.	.	.	-10
COc1ccc(CCS(=O)(=O)NC[C@H](O)c2csc3ccccc23)cc1	.	.	.	.	.	-7
Cc1nc2ccccc2c(=O)n1-c1ccc(F)c(NS(=O)(=O)c2ccc(Cl)s2)c1	.	.	.	.	.	-6
Cc1nc(NC(=O)c2ccco2)sc1C(=O)Nc1ccc(Br)cc1	0	2	52*	11	-34	-6
CCSc1nc2c(c(=O)[nH]1)C(c1ccccn1)C1=C(CC(C)(C)CC1=O)N2 (centres undefined)	12	-4	12	124*	1	-7
Nc1ccccc1Nc1cc(-c2ccccc2)nn1-c1cccc(Cl)c1	11	-3	-5	-5	2	59*
